In PubChem BioAssay AID1159580 (chemical genetic matrix, 2015):
The campaign covered roughly 5,500 compounds. About 2,000 (36%) were called active. Roughly 18% stayed inconclusive and do not appear here. Rule as the data show it: active = normalized growth mostly below about 0.91 (no sharp cut-off); inconclusive = no clear call, values can overlap the other calls; inactive = mostly above about 0.92. This is one part of the list.

Test: chemical genetic growth profiling, strain panel (AID 1159580);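 also: tested at 20 µM; growth read once vehicle control cultures reached saturation at 30 °C; 1 = growth at the plate median or of vehicle wells; lower values mean less growth of the strain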
Conditions: growth OD

Measured: normalized growth

O=C(OC[C@H]1O[C@H](OC(=O)c2cc(O)c(O)c(OC(=O)c3cc(O)c(O)c(O)c3)c2)[C@H](OC(=O)c2cc(O)c(O)c(OC(=O)c3cc(O)c(O)c(O)c3)c2)[C@@H](OC(=O)c2cc(O)c(O)c(OC(=O)c3cc(O)c(O)c(O)c3)c2)[C@@H]1OC(=O)c1cc(O)c(O)c(OC(=O)c2cc(O)c(O)c(O)c2)c1)c1cc(O)c(O)c(OC(=O)c2cc(O)c(O)c(O)c2)c1
inactive: S. cerevisiae deletion strains, locus YKR026C, strain gcn3, stronger effect = lower value 1.03 | S. cerevisiae deletion strains, locus YKR091W, strain srl3, stronger effect = lower value 0.968 | S. cerevisiae deletion strains, locus YLL041C, strain sdh2, stronger effect = lower value 0.951 | S. cerevisiae deletion strains, locus YLR113W, strain HOG1, stronger effect = lower value 1.08 | S. cerevisiae deletion strains, locus YMR125W, strain sto1, stronger effect = lower value 1.04 | S. cerevisiae deletion strains, locus YNL183C, strain NPR1, stronger effect = lower value 0.988 | S. cerevisiae deletion strains, locus YNL248C, strain rpa49, stronger effect = lower value 0.922 | S. cerevisiae deletion strains, locus YNR049C, strain mso1, stronger effect = lower value 0.944 | S. cerevisiae deletion strains, locus YOL012C, strain htz1 0.275 | S. cerevisiae deletion strains, locus YOR231W, strain MKK1, stronger effect = lower value 1.04 | S. cerevisiae deletion strains, locus YPL256C, strain CLN2, stronger effect = lower value 1.14
active: S. cerevisiae deletion strains, locus YJR075W, strain HOC1, stronger effect = lower value 0.104 | S. cerevisiae deletion strains, locus YKL009W, strain mrt4, stronger effect = lower value 0.125 | S. cerevisiae deletion strains, locus YKL068W, stronger effect = lower value 0.082 | S. cerevisiae deletion strains, locus YKL085W, strain MDH1 (second series), stronger effect = lower value 0.0765 | S. cerevisiae deletion strains, locus YKL085W, strain MDH1, stronger effect = lower value 0.0765 | S. cerevisiae deletion strains, locus YKL160W, strain elf1, stronger effect = lower value 0.761 | S. cerevisiae deletion strains, locus YKL190W, strain CNB1, stronger effect = lower value 0.0756 | S. cerevisiae deletion strains, locus YKR001C, strain vps1, stronger effect = lower value 0.101 | S. cerevisiae deletion strains, locus YLL001W, strain dnm1, stronger effect = lower value 0.693 | S. cerevisiae deletion strains, locus YLL026W, stronger effect = lower value 0.689 | S. cerevisiae deletion strains, locus YLR027C, strain aat2, stronger effect = lower value 0.82 | S. cerevisiae deletion strains, locus YLR039C, strain RIC1, stronger effect = lower value 0.131 | S. cerevisiae deletion strains, locus YLR058C, strain SHM2, stronger effect = lower value 0.0679 | S. cerevisiae deletion strains, locus YLR102C, strain apc9, stronger effect = lower value 0.0965 | S. cerevisiae deletion strains, locus YLR221C, strain rsa3, stronger effect = lower value 0.785 | S. cerevisiae deletion strains, locus YLR258W, strain gsy2, stronger effect = lower value 0.807 | S. cerevisiae deletion strains, locus YLR262C, strain YPT6 (second series), stronger effect = lower value 0.596 | S. cerevisiae deletion strains, locus YLR262C, strain YPT6, stronger effect = lower value 0.149 | S. cerevisiae deletion strains, locus YLR268W, strain sec22, stronger effect = lower value 0.115 | S. cerevisiae deletion strains, locus YLR320W, strain mms22, stronger effect = lower value 0.777 | S. cerevisiae deletion strains, locus YLR330W, strain CHS5, stronger effect = lower value 0.0805 | S. cerevisiae deletion strains, locus YLR342W, strain FKS1 (second series), stronger effect = lower value 0.119 | S. cerevisiae deletion strains, locus YLR342W, strain FKS1, stronger effect = lower value 0.662 | S. cerevisiae deletion strains, locus YLR357W, strain rsc2, stronger effect = lower value 0.656 | S. cerevisiae deletion strains, locus YLR370C, strain arc18, stronger effect = lower value 0.334 | S. cerevisiae deletion strains, locus YLR371W, strain rom2, stronger effect = lower value 0.0958 | S. cerevisiae deletion strains, locus YLR384C, strain iki3, stronger effect = lower value 0.784 | S. cerevisiae deletion strains, locus YLR418C, strain cdc73, stronger effect = lower value 0.159 | S. cerevisiae deletion strains, locus YML016C, strain PPZ1, stronger effect = lower value 0.0844 | S. cerevisiae deletion strains, locus YML032C, strain rad52, stronger effect = lower value 0.103 | S. cerevisiae deletion strains, locus YML120C, strain ndi1, stronger effect = lower value 0.617 | S. cerevisiae deletion strains, locus YML124C, strain tub3, stronger effect = lower value 0.0933 | S. cerevisiae deletion strains, locus YMR058W, strain fet3, stronger effect = lower value 0.901 | S. cerevisiae deletion strains, locus YMR078C, strain ctf18, stronger effect = lower value 0.106 | S. cerevisiae deletion strains, locus YMR129W, stronger effect = lower value 0.921 | S. cerevisiae deletion strains, locus YMR205C, strain PFK2, stronger effect = lower value 0.721 | S. cerevisiae deletion strains, locus YMR223W, strain ubp8, stronger effect = lower value 0.0998 | S. cerevisiae deletion strains, locus YMR231W, strain pep5, stronger effect = lower value 0.148 | S. cerevisiae deletion strains, locus YMR263W, strain SAP30, stronger effect = lower value 0.0929 | S. cerevisiae deletion strains, locus YMR307W, strain GAS1, stronger effect = lower value 0.175 | S. cerevisiae deletion strains, locus YNL067W, strain RPL9B, stronger effect = lower value 0.0835 | S. cerevisiae deletion strains, locus YNL071W, strain lat1, stronger effect = lower value 0.88 | S. cerevisiae deletion strains, locus YNL128W, strain TEP1, stronger effect = lower value 0.0962 | S. cerevisiae deletion strains, locus YNL153C, strain GIM3, stronger effect = lower value 0.086 | S. cerevisiae deletion strains, locus YNL209W, strain ssb2, stronger effect = lower value 0.363 | S. cerevisiae deletion strains, locus YNL233W, strain BNI4, stronger effect = lower value 0.0934 | S. cerevisiae deletion strains, locus YNL250W, strain rad50, stronger effect = lower value 0.0969 | S. cerevisiae deletion strains, locus YNL271C, strain bni1, stronger effect = lower value 0.0916 | S. cerevisiae deletion strains, locus YNL298W, strain CLA4, stronger effect = lower value 0.0929 | S. cerevisiae deletion strains, locus YNL307C, strain MCK1, stronger effect = lower value 0.102 | S. cerevisiae deletion strains, locus YNL322C, strain KRE1 (second series), stronger effect = lower value 0.853 | S. cerevisiae deletion strains, locus YNL322C, strain KRE1, stronger effect = lower value 0.0735 | S. cerevisiae deletion strains, locus YNR052C, strain pop2, stronger effect = lower value 0.0934 | S. cerevisiae deletion strains, locus YOL006C, strain TOP1, stronger effect = lower value 0.155 | S. cerevisiae deletion strains, locus YOL147C, strain pex11, stronger effect = lower value 0.0861 | S. cerevisiae deletion strains, locus YOR001W, strain rrp6, stronger effect = lower value 0.663 | S. cerevisiae deletion strains, locus YOR061W, strain CKA2, stronger effect = lower value 0.065 | S. cerevisiae deletion strains, locus YOR069W, strain VPS5, stronger effect = lower value 0.0788 | S. cerevisiae deletion strains, locus YOR070C, strain gyp1, stronger effect = lower value 0.404 | S. cerevisiae deletion strains, locus YOR080W, strain dia2, stronger effect = lower value 0.349 | S. cerevisiae deletion strains, locus YOR083W, strain WHI5, stronger effect = lower value 0.695 | S. cerevisiae deletion strains, locus YOR106W, strain vam3, stronger effect = lower value 0.425 | S. cerevisiae deletion strains, locus YOR136W, strain idh2, stronger effect = lower value 0.108 | S. cerevisiae deletion strains, locus YOR144C, strain elg1, stronger effect = lower value 0.0856 | S. cerevisiae deletion strains, locus YOR184W, strain ser1, stronger effect = lower value 0.124 | S. cerevisiae deletion strains, locus YOR265W, strain rbl2, stronger effect = lower value 0.845 | S. cerevisiae deletion strains, locus YOR270C, strain vph1, stronger effect = lower value 0.438 | S. cerevisiae deletion strains, locus YOR290C, strain snf2, stronger effect = lower value 0.169 | S. cerevisiae deletion strains, locus YOR316C, strain cot1, stronger effect = lower value 0.0869 | S. cerevisiae deletion strains, locus YPL051W, strain arl3, stronger effect = lower value 0.565 | S. cerevisiae deletion strains, locus YPL055C, strain LGE1, stronger effect = lower value 0.103 | S. cerevisiae deletion strains, locus YPL078C, strain atp4, stronger effect = lower value 0.582 | S. cerevisiae deletion strains, locus YPL106C, strain sse1, stronger effect = lower value 0.829 | S. cerevisiae deletion strains, locus YPL240C, strain hsp82, stronger effect = lower value 0.889 | S. cerevisiae deletion strains, locus YPL241C, strain CIN2, stronger effect = lower value 0.0787 | S. cerevisiae deletion strains, locus YPR119W, strain clb2, stronger effect = lower value 0.0923 | S. cerevisiae deletion strains, locus YPR141C, strain kar3, stronger effect = lower value 0.096 | S. cerevisiae deletion strains, locus YPR163C, strain tif3, stronger effect = lower value 0.102 | S. cerevisiae deletion strains, locus YPR167C, strain met16, stronger effect = lower value 0.0927 | S. cerevisiae deletion strains, strain wtn01, stronger effect = lower value 0.0926 | S. cerevisiae strains, strain wild type, stronger effect = lower value 0.0831
